Drawing on PubChem BioAssay (Tox21), this text covers Potency for nine molecules.

Molecules are shown by their SMILES. Records with an inconclusive call do not appear. Calls of active or inactive are those of the source. Unless noted, calls follow the shape of the full dose curve.

Assay [1] in a line: Nuclear factor erythroid 2-related factor 2/antioxidant responsive element (Nrf2/ARE) small molecule agonists: qHTS cell viability counter screen in human keratinocytes (AID 1919968; active = well fitted curve in the direction sought with a large enough effect in the repeat runs; an effect the other way counts as inactive or inconclusive; also: nearly all actives have a fitted effect of over 55% in size; also: potency is read from the fitted curve at half-maximal effect). In short, it runs like this: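 Parallel cytotoxicity read: KeratinoSens HaCaT cells, compound treatment 23 h, viability by CellTiter-Fluor fluorescence 1 h post-reagent.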
In general terms: In qHTS, concentration-response curves come from the screen itself.

Assay [2] in a line: Nuclear factor erythroid 2-related factor 2/antioxidant responsive element (Nrf2/ARE) small molecule agonists: luciferase reporter gene qHTS assay in human keratinocytes (AID 1919969). Also: nearly all actives have a fitted effect of over 35% in size. Also: potency is read from the fitted curve at half-maximal effect. Background: Reporter assays use an easily measured gene product as a stand-in for the process of interest.
Assay [3] concerns the target Gonadotropin-releasing hormone receptor (Homo sapiens) (UniProt P30968). The assay can be described thus: Human gonadotropin-releasing hormone receptor (GnRHR) small molecule agonists, calcium flux assay in GnRHR-HEK293 cells (AID 1920063). Also: nearly all actives have a fitted effect of over 35% in size. Also: potency is read from the fitted curve at half-maximal effect. In short, it runs like this: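 Calcium flux, agonist mode, human GnRHR stably integrated in HEK293; dye 1 h at 37 C before compound; Ex/Em=480/540 kinetic read, 3 min; 15 concentrations, triplicate.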

Assay [4] concerns the target KiSS-1 receptor (Homo sapiens) (UniProt Q969F8). The assay can be described thus: Human kisspeptin (KISS1R) small molecule agonists, calcium flux assay in KISS1R-HEK293 cells (AID 1920064; active = well fitted curve in the direction sought with a large enough effect in the repeat runs; an effect the other way counts as inactive or inconclusive). In short, it runs like this: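 Triplicate 15-concentration series were applied to dye-loaded human KISS1R HEK293 cells, and agonist-evoked calcium fluorescence was captured for 3 min.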
In general terms: Calcium assays in cells follow changes in intracellular calcium, usually with a dye or a luminescent sensor.

The nature of assay [5]: p53 small molecule agonists, cell-based qHTS assay with human liver microsomes (AID 1963577).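 Also: p53 response element beta-lactamase reporter cells with liver microsomes plus NADPH.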 The method in brief:
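In this qHTS, p53 response-element beta-lactamase cells receive test compound together with a microsome/NADPH activating system (0.5 mg/mL final each) and are incubated 16 h at 37 C before LiveBLAzer fluorescence detection.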

A short description of assay [6]: p53 small molecule agonists, cell-based qHTS assay with rat liver microsomes (AID 1963578). In short, it runs like this: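 Agonist mode in p53RE-bla reporter cells, with compounds co-incubated 16 h at 37 C alongside 0.5 mg/mL rat liver microsomes and 0.5 mg/mL NADPH (final), followed by a 2 h LiveBLAzer detection step.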
The nature of assay [7]: p53 small molecule agonists, cell-based qHTS assay with human liver microsomes: qHTS cell viability counter screen (AID 1963579). Also: nearly all actives have a fitted effect of over 45% in size. Also: potency is read from the fitted curve at half-maximal effect. The method in brief:
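Metabolically activated exposure: compounds, human liver microsomes and NADPH (0.5 mg/mL final apiece) were added to p53RE-bla cells seeded 5 h earlier, left 16 h at 37 C, and then assessed for viability by CellTiter-Glo luminescence.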

Assay [8] is described as follows: p53 small molecule agonists, cell-based qHTS assay with rat liver microsomes: qHTS cell viability counter screen (AID 1963580). Also: nearly all actives have a fitted effect of over 45% in size. Also: potency is read from the fitted curve at half-maximal effect. In short, it runs like this: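 Counter screen for cytotoxicity under metabolic activation: rat liver microsomes and NADPH, 0.5 mg/mL final each, added with compounds to p53RE-bla HCT-116 cells; 16 h at 37 C, then ATP luminescence read.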

The nature of assay [9]: p53 small molecule agonists, cell-based qHTS assay: qHTS cell viability counter screen (AID 1963581). Also: nearly all actives have a fitted effect of over 45% in size. Also: potency is read from the fitted curve at half-maximal effect. The method in brief: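 Multiplexed with the reporter read, a CellTiter-Glo step (30 min, room temperature) gauges ATP-based viability of HCT-116 p53RE-bla cells after 16 h compound incubation at 37 C.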
Assay [10] deals with 5-hydroxytryptamine receptor 2A (Homo sapiens) (UniProt P28223). The assay can be described thus: 5-hydroxytryptamine receptor 2A (HTR2A) small molecule antagonists, cell-based qHTS assay (AID 1963586). Also: nearly all actives have a fitted effect of over 45% in size. Also: potency is read from the fitted curve at half-maximal effect. In short, it runs like this: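 CHO cells stably expressing human HTR2A were plated for 18 h at 37 C, then loaded with calcium dye for 1 h. Compounds were preincubated 5 min at room temperature before DOI (4 nM solution) was added. Kinetic fluorescence was read for 3 min.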
Sequence of 5-hydroxytryptamine receptor 2A (Homo sapiens) (P28223 whole entry, looked up): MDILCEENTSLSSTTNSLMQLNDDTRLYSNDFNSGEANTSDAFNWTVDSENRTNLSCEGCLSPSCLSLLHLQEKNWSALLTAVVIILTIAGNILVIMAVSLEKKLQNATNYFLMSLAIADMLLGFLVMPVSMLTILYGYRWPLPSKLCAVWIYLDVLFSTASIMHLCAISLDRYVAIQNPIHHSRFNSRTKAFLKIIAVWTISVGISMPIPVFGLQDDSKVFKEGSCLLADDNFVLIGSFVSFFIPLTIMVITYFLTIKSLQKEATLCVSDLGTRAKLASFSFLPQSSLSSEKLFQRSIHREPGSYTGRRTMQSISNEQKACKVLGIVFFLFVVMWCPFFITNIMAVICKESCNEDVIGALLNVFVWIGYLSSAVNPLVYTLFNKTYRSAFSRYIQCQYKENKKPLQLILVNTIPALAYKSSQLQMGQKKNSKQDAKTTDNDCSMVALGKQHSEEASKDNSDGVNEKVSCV

The target is the same in assay [11]. The assay can be described thus: 5-hydroxytryptamine receptor 2A (HTR2A) small molecule agonists, cell-based qHTS assay (AID 1963587). Also: nearly all actives have a fitted effect of over 30% in size. Also: potency is read from the fitted curve at half-maximal effect. In short, it runs like this:
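HTR2A-CHO cells, plated 18 h at 37 C/5% CO2, dye-loaded 1 h at 37 C; compounds in DMSO added by pin tool (agonist mode). Intracellular calcium flux read as kinetic fluorescence on FDSS over 2 min at 1 s intervals.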

The target in assay [12] is D(2) dopamine receptor (Homo sapiens) (UniProt P14416). The assay can be described thus: Dopamine D2 receptor (DRD2) small molecule antagonists, cell-based qHTS assay (AID 1963595; active = well fitted inhibition curve with a large enough effect in the signal ratio in the repeat runs, with a control signal flat; the % refers to the signal ratio; also: potency is read from the fitted curve at half-maximal effect). The method in brief:
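HEK293 cells stably expressing DRD2 were preincubated with 0.1 mM Ro20-1724, then with compound for 10 min at room temperature. Cells were stimulated with 200 nM NKH477 plus 12 nM quinpirole for 30 min, and cAMP was read by HTRF.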

The nature of assay [13]: p53 small molecule agonists, cell-based qHTS assay (AID 1963582; active = well fitted activation curve with a large enough effect in the signal ratio in the repeat runs, not every such curve was filed as active; the % refers to the signal ratio). In short, it runs like this: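 Beta-lactamase reporter cells (p53RE-bla) treated with compounds for 16 h at 37 C; FRET substrate, 2 h, room temperature; fluorescence intensity.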
Assay [14] addresses Muscarinic acetylcholine receptor M1 (Homo sapiens) (UniProt P11229). The experiment in a line: Cholinergic receptor muscarinic 1 (CHRM1) small molecule agonists, cell-based qHTS assay (AID 1963589). Also: nearly all actives have a fitted effect of over 35% in size. The method in brief: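 qHTS, 15-point titration, 3 independent runs: compounds pin-transferred onto dye-loaded CHRM1-CHO cells (human M1), calcium fluorescence followed every second to detect agonism.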

The nature of assay [15]: cAMP Responsive Elements (CRE) small molecule agonists, cell-based qHTS assay (AID 1963590). The method in brief: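 Quantitative HTS for CRE agonists: HEK 293T CRE-bla cells, overnight plating, 3 h compound incubation at 37 C/5% CO2, then 2 h room-temperature LiveBLAzer B/G FRET substrate loading.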
The nature of assay [16]: cAMP Responsive Elements (CRE) small molecule antagonists, cell-based qHTS assay (AID 1963591; active = well fitted inhibition curve with a large enough effect in the signal ratio in the repeat runs, not every such curve was filed as active; the % refers to the signal ratio). In short, it runs like this: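 Fluorescence intensity from cleaved LiveBLAzer B/G substrate (2 h, room temperature) quantified CRE-bla activity in HEK 293T cells exposed 3 h to compound with 0.25 uM final NKH477.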
Assay [17] addresses Beta-2 adrenergic receptor (Homo sapiens) (UniProt P07550). The experiment in a line: Adrenergic beta2 receptor (ADRB2) small molecule antagonists, cell-based qHTS assay (AID 1963592). Also: series mostly up to about 92 µM; nearly all actives have a fitted effect of over 50% in size. The method in brief: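 Assay format: CHO-ADRB2 cells, 18-20hr seeding at 37C/5% CO2, then compound plus 1nM isoproterenol agonist mix for 0.5hr RT. Homogeneous time-resolved fluorescence cAMP detection after 1hr, expressed as 665/615 nm ratio.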

The target in assay [18] is D(2) dopamine receptor (Homo sapiens) (UniProt P14416). The experiment in a line: Dopamine D2 receptor (DRD2) small molecule agonists, cell-based qHTS assay (AID 1963594). Also: nearly all actives have a fitted effect of over 35% in size. The method in brief: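 HEK293 cells stably expressing DRD2 were cultured 24 h at 37 C, then given Ro20-1724 (0.1 mM final) and compounds for 10 min at room temperature. NKH477 (200nM) was then added for 30 min. cAMP was read by HTRF.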
Sequence of D(2) dopamine receptor (Homo sapiens) (P14416 whole entry, looked up): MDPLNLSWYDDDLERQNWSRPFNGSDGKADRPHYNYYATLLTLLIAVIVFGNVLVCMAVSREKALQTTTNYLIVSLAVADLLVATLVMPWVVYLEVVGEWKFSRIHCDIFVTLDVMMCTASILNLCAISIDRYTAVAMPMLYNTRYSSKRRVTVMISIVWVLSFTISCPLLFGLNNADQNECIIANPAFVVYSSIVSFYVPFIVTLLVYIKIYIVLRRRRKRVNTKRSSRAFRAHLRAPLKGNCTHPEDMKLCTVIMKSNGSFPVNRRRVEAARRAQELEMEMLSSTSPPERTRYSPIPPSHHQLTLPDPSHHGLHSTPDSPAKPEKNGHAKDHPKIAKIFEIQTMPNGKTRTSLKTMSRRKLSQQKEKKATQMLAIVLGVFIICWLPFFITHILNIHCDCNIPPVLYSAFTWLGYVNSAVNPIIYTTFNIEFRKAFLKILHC

Assay [19] is described as follows: G protein-coupled receptor (GPCR) small molecule agonists, calcium flux assay: HEK293 wild type cell line counter screen (AID 1920065). The method in brief: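 Non-specific calcium responders were flagged by adding DMSO-dissolved compounds to dye-loaded cells and reading 480/540 nm fluorescence each second for 3 min; ATP served as positive control.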
Assay [20] deals with Muscarinic acetylcholine receptor M1 (Homo sapiens) (UniProt P11229). The assay can be described thus: Cholinergic receptor muscarinic 1 (CHRM1) small molecule antagonists, cell-based qHTS assay (AID 1963588). Also: nearly all actives have a fitted effect of over 40% in size. The method in brief: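 Compounds were tested at 15 concentrations in three independent runs. Dye-loaded CHRM1-CHO cells were exposed 5 min at room temperature before stimulation by acetylcholine added at 50nM. Intracellular calcium was read kinetically on FDSS for 3 min.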
Sequence of Muscarinic acetylcholine receptor M1 (Homo sapiens) (P11229 whole entry, looked up): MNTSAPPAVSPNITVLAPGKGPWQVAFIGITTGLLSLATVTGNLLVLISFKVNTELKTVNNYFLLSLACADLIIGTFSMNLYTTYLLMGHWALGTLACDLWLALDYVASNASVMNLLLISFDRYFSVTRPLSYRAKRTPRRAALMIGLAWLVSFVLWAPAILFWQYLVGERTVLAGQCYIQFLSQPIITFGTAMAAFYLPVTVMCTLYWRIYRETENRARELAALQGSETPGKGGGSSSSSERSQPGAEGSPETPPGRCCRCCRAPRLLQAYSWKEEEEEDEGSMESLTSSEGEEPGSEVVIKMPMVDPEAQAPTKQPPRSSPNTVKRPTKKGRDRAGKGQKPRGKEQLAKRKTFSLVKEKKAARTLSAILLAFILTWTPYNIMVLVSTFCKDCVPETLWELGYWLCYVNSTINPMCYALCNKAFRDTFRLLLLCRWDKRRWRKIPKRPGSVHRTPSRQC

Sequence of KiSS-1 receptor (Homo sapiens) (Q969F8 whole entry, looked up): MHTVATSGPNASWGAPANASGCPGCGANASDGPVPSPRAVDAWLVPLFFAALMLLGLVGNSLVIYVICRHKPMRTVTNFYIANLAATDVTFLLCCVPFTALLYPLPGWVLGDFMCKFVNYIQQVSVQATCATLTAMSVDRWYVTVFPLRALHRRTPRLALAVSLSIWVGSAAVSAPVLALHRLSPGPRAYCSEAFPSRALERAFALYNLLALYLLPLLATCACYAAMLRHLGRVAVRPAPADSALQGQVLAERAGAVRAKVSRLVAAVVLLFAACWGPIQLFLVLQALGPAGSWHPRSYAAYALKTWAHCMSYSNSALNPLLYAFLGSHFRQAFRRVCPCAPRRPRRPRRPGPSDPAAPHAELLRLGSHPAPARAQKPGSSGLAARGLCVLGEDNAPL
Sequence of Gonadotropin-releasing hormone receptor (Homo sapiens) (P30968 whole entry, looked up): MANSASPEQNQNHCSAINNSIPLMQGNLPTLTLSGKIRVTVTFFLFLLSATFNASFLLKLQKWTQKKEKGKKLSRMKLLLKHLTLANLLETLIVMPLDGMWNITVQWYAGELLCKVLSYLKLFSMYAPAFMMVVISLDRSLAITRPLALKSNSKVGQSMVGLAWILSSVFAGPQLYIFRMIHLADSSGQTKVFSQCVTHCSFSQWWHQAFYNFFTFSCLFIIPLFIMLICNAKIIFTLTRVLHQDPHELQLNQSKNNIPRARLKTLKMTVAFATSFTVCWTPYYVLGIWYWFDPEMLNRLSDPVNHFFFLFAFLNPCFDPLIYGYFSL
Sequence of Beta-2 adrenergic receptor (Homo sapiens) (P07550 whole entry, looked up): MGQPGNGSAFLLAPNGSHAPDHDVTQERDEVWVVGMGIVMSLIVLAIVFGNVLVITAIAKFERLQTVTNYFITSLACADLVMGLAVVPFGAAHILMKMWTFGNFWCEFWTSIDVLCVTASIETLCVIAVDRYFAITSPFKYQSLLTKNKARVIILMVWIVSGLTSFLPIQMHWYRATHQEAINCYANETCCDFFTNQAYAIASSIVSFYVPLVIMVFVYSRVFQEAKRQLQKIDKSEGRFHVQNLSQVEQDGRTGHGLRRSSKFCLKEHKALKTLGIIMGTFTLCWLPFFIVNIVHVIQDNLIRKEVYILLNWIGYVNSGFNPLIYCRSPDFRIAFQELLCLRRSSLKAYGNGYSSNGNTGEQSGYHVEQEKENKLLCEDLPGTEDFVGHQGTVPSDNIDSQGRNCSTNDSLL

Regarding `CC(=O)[O][Pb]([c]1ccccc1)([c]1ccccc1)[c]1ccccc1`, the Potency in assay [1] is 3.86 µM (active); in assay [2], 0.864 µM (active); in [3] it was 30.9 µM (active); in assay [7] it was 4.08 µM (active); in [8] it was 8.14 µM (active); in assay [9], 16.2 µM (active). The Potency in [11] was 49 µM (active); in assay [12], 4.33 µM (active). In addition, the Potency result in assay [4], in assay [5], in assay [6] and in assay [10] was “inactive” each time.

As to `CC(CC(C#N)(c1ccccc1)c1ccccc1)N(C)C` (configuration not stated), the Potency entry in assay [1], in assay [2], in assay [3], in [4], in assay [5] and in [6] was “inactive” throughout. The Potency entry in assay [8], in [9], in assay [13], in assay [11], in [14] and in assay [15] was “inactive” throughout. Also, the Potency entry in assay [16], in assay [17], in [18] and in assay [12] was “inactive” in each case.

Take `CN(C)[C@@H]1C(=O)C(C(N)=O)=C(O)[C@@]2(O)C(=O)C3=C(O)c4c(O)ccc(Cl)c4[C@@](C)(O)[C@H]3C[C@@H]12`: the Potency result in [1], in [2], in assay [3], in [4], in [6] and in assay [7] was “inactive” each time. Also, the Potency entry in assay [8], in assay [18] and in assay [12] was “inactive” each time.

For the molecule `Cc1cc(C(C)(C)c2ccc(O)c(C)c2)ccc1O`, the Potency in assay [1] is 58.2 µM (active); in [10], 35.7 µM (active); in assay [11] it was 52.3 µM (active). For the same molecule, the Potency result in assay [2], in assay [3], in assay [19], in [5], in assay [6] and in [8] was “inactive” each time. Also, the Potency result in assay [9], in [20], in assay [14], in [17], in assay [18] and in assay [12] was “inactive” each time.

As for `CCOCn1c(-c2ccc(Cl)cc2)c(C#N)c(Br)c1C(F)(F)F`, the figures for the Potency in [1], in [2] and in assay [9] were 34.4 µM (active), 24.3 µM (active) and 10.2 µM (active), respectively. For the same molecule, the Potency entry in [3], in assay [4], in [10], in assay [11], in [20] and in [14] was “inactive” each time. Further, the Potency entry in assay [18] and in assay [12] was “inactive” each time.

Regarding `Cc1c([N+](=O)[O-])cc2c(c1[N+](=O)[O-])C(C)(C)CC2(C)C`, the Potency result in assay [1], in assay [3], in assay [19], in assay [5], in [6] and in assay [7] was “inactive” each time. Further, the Potency entry in assay [8], in assay [9], in assay [13], in assay [10], in assay [11] and in assay [20] was “inactive” throughout. In addition, the Potency entry in assay [14], in [15], in assay [17], in assay [18] and in [12] was “inactive” in each case. Also, the Potency in assay [2] is 48.6 µM (active).

Turning to `O=C(Cc1ccccc1)OCc1ccccc1`, the Potency entry in [1], in assay [2], in [3], in assay [4], in assay [7] and in [8] was “inactive” throughout. For the same molecule, the Potency result in [11], in [20], in assay [14], in [15], in assay [16] and in [17] was “inactive” in each case. Besides, the Potency result in assay [18] and in assay [12] was “inactive” in each case.

As to `N#Cc1sc2c(=O)c3ccccc3c(=O)c=2sc1C#N`, the Potency in assay [1] is 6.11 µM (active); in assay [2], 2.17 µM (active); in assay [7], 5.13 µM (active); in [8] it was 16.2 µM (active); in assay [9] it was 4.08 µM (active). Besides, the Potency entry in assay [3], in [19], in assay [5], in assay [6], in assay [11] and in assay [20] was “inactive” in each case. Further, the Potency entry in assay [14], in assay [17], in [18] and in assay [12] was “inactive” throughout.

For `O=C(CCl)Nc1ccccc1`, the values for the Potency in [1] and in [2] were 21.7 µM (active) and 15.4 µM (active), respectively. The Potency result in assay [3], in assay [19], in assay [5], in assay [6], in assay [7] and in assay [8] was “inactive” throughout. The Potency result in assay [9], in assay [10], in assay [11], in assay [20], in assay [14] and in [16] was “inactive” throughout. Further, the Potency result in assay [17], in assay [18] and in assay [12] was “inactive” in each case.
